Holding throughout (experiment): NCI-60 one-dose screen, 48 h (100 = growth as untreated, 0 = no growth, -100 = all killed)
What all share (settings): 10 µM unless noted

In assay [1] the test system is HCT-15 colon.
The test system of assay [2] is HT29 colon.
For assay [3], the system named is SNB-75 CNS.
The test system of assay [4] is SNB-19 CNS.
Assay [5] concerns U251 CNS.
The subject of assay [6] is PC-3 prostate.
The test system of assay [7] is SK-MEL-5 melanoma.
The test system of assay [8] is UACC-62 melanoma.
The subject of assay [9] is LOX IMVI melanoma.
Assay [10] relates to SK-MEL-28 melanoma.

Compounds without any hit were thinned out: in the full panel of roughly 83,000, 20% have a hit.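 A percent growth of 40 corresponds to 60% growth inhibition; 0 means no net growth; -100 means all cells died. Active threshold: below 10.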 A number with no mark means an inactive call. The source made the active and inactive calls.

On to `CC(=O)[C@H]1CC[C@]2(C)[C@@H]1CC[C@@H]1[C@@]3(C)C/C(=C/c4cccnc4)C(=O)C(C)(C)[C@@H]3CC[C@]12C`, for which the growth in assay [1] was 54.4%; in [2], 57.1%; in assay [3], 106%; in assay [4] it was 87.1%; in assay [5], 60.7%; in [6], 26.9%. For the same molecule, the growth in assay [7] is 38.9%; in [8], 59.9%; in assay [9], 87.6%; in assay [10], 94.9%.
`Nc1nc(Nc2ccc([N+](=O)[O-])cc2O)nc(C(Cl)(Cl)Cl)n1`: the growth was 53.3% in assay [1]; 106% in assay [2]; 62.6% in [3]; 80.2% in [4]; 73.3% in assay [5]; 91.6% in assay [6]. For the same molecule, the growth was 72.7% in [7], 41.1% in [8], 44.8% in assay [9] and 60% in assay [10].
In the case of `CN1CC(c2ccccc2)C(C(=O)c2ccc(Br)cc2)C12C(=O)Nc1ccccc12` (stereo not given), the growth in [1] was 95.7%; in assay [2], 87.2%; in assay [3], 96.1%; in assay [4], 89.9%; in [5] it was 94.1%; in assay [6], 70.7%. For the same molecule, the growth in assay [7] was 99%; in assay [8], 78.4%; in assay [9], 97.3%; in assay [10], 114%.
For `O=C(O)/C=C/c1cn(-c2ccccc2)nc1-c1ccc(F)cc1`, the growth in assay [1] was 101%; in assay [2] it was 107%; in [3], 87.9%; in assay [4] it was 92.2%; in assay [5], 96.2%; in assay [6] it was 84.4%. The growth is 93.9% in assay [7], 88.3% in assay [8], 95.2% in assay [9] and 104% in assay [10].
On to `FC(F)(F)c1cccc(-c2nnn(Cc3cc(-c4cccc(Cl)c4)no3)n2)c1`, for which the growth in assay [1] is 105%; in [2] it was 103%; in assay [3] it was 88.9%; in assay [4], 97.7%; in [5], 104%; in assay [6], 104%. Also, the growth in assay [7] is 101%; in assay [8], 103%; in [9], 99.4%; in assay [10], 112%.
Turning to `CS(=O)(=O)c1cccc(Nc2ncc3cc(-c4ccccc4Cl)ccc3n2)c1`, the growth in assay [1] was 12.1%; in assay [2], 1.92% (active); in [3], -11.4% (active); in assay [4], 36.2%; in [5], 16.6%; in [6], 12.3%. In addition, the growth in [7] was -49.1% (active); in assay [8], 4.77% (active); in assay [9], -6.95% (active); in [10], 19.7%.
In the case of `CCOC(=O)CCC(=O)P(=O)(O)O`, the growth in [1] is 108%; in assay [2], 95.9%; in assay [3] it was 146%; in assay [4], 92.6%; in assay [5] it was 102%; in assay [6], 62.8%. Moreover, the growth in assay [7] is 104%; in assay [8], 96.6%; in [9], 104%; in assay [10], 93.6%.
Take `CCNc1nc(-c2ccc(Cl)c(OC)c2)c(-c2ccnc(NCCNS(=O)(=O)c3ccc(Cl)cc3)n2)s1`: the growth is 16.7% in assay [1]; 5.01% (active) in [2]; 46.1% in assay [3]; 34.2% in [4]; 17.3% in assay [5]; 9.83% (active) in assay [6]. The growth in assay [7] is 13.5%; in [8], 24.6%; in [9] it was 13.9%; in assay [10], 32.3%.
For `COc1ccc(/C=N/NC(=O)Cn2nnc3ccccc32)cc1`, the growth is 104% in assay [1]; 105% in [2]; 90.6% in assay [3]; 101% in assay [4]; 102% in [5]; 95.9% in assay [6]. In addition, the growth in assay [7] is 110%; in assay [8], 84.6%; in assay [9], 106%; in [10], 102%.
With `CN1C(=O)N(C)C2C1NN=c1s/c(=C\c3ccccc3F)c(=O)n12` (stereo not given), the growth in [1] was 13.3%; in [2], 2.25% (active); in [3], -4.89% (active); in assay [4], 24.1%; in [5], 14.5%; in assay [6], 27.4%. The growth in assay [7] was 16.7%; in assay [8], 21%; in assay [9] it was 20.6%; in assay [10], 47.1%.
`O=C(/C=C\c1ccc(O)c(O)c1)c1ccccc1O`: the growth in [1] was 46%; in [2], 90.8%; in assay [3], 76.9%; in [4], 81.4%; in assay [5], 69%; in assay [6], 76.7%. The growth in assay [7] was 77.2%; in assay [8] it was 72.6%; in assay [9] it was 75.1%; in [10], 94.9%.
`O=C(Nc1cccc(Cn2c(=O)[nH]c3ccc(Oc4ncccn4)cc3c2=O)c1)c1cccc(Cl)c1`: the growth is 61.3% in assay [1]; 54.8% in assay [2]; 82.2% in assay [3]; 65.3% in assay [4]; 61.9% in assay [5]; 50.3% in assay [6]. The growth in assay [7] is 11.4%; in [8], 52.1%; in [9], 71.4%; in [10], 78.8%.
Take `CCOC(=O)c1c(C)nc2c(c1N)C(=O)C(=O)N2CCc1ccc(OC)c(OC)c1`: the growth in assay [1] was 33.3%; in assay [2], 39.6%; in [3], 67%; in assay [4], 84.8%; in [5], 57.7%; in [6] it was 58.9%. Besides, the growth in assay [7] was 44.9%; in [8], 64.8%; in assay [9], 76.9%; in assay [10], 80.9%.
`Cn1cc(-c2ccc3c(Nc4cccc(NC(=O)Nc5cccc(F)c5)c4)ncnc3c2)cn1`: the growth was 37.8% in assay [1]; 32.8% in assay [2]; 43.8% in assay [3]; 65% in assay [4]; 28.4% in assay [5]; 33.6% in [6]. The growth in assay [7] is 41.4%; in [8] it was 32.4%; in assay [9] it was 41.9%; in assay [10] it was 49.6%.
`O=C(O)COc1ccc(F)cc1`: the growth in assay [1] is 104%; in [2] it was 93.8%; in assay [3], 99.8%; in assay [4], 99.8%; in assay [5], 102%; in assay [6], 96.2%. Besides, the growth in assay [7] was 102%; in assay [8] it was 102%; in assay [9] it was 99%; in assay [10], 116%.
Take `O=C(Nc1ccccc1)Nc1ccccc1CNc1nc(Nc2ccc(OCCN3CCCC3)cc2)ncc1Cl`: the growth in assay [1] was 41.4%; in [2], 13.8%; in [3] it was 90%; in assay [4], 70.6%; in assay [5], 38.7%; in assay [6], 76.1%. For the same molecule, the growth in assay [7] is 57.2%; in [8], 86.1%; in assay [9], -68.3% (active); in [10] it was 78.5%.
For the molecule `CCOC(=O)CC1CSC(N/N=C/c2ccc(O)cc2)=N1` (stereo not given), the growth in assay [1] was 100%; in [2], 106%; in [3], 93.4%; in assay [4], 106%; in assay [5] it was 98.9%; in assay [6] it was 89.5%. For the same molecule, the growth is 102% in [7], 102% in assay [8], 99% in assay [9] and 107% in [10].
On to `Cc1c(C)c2c(c(C)c1OC(=O)CCC(=O)[O-])CCC(C)(CCCCCCCCCCC[P+](c1ccccc1)(c1ccccc1)c1ccccc1)O2` (stereo not given), for which the growth is 2.7% (active) in assay [1]; 6.17% (active) in assay [2]; -31.5% (active) in assay [3]; -42.4% (active) in assay [4]; -70.1% (active) in [5]; -31.9% (active) in [6]. Besides, the growth in assay [7] was -98.3% (active); in assay [8] it was -54.1% (active); in assay [9] it was -91.4% (active); in assay [10] it was -77.3% (active).
As for `C=C(c1ccc(C(=O)O)c(F)c1)c1cc2c(cc1C)C(C)(C)C=CC2(C)C`, the growth was 79.3% in [1]; 80.7% in assay [2]; 89.9% in assay [3]; 67.9% in assay [4]; 65.7% in assay [5]; 70.3% in assay [6]. In addition, the growth in [7] is 69.7%; in [8], 81.1%; in [9], 81.4%; in [10], 98.4%.
`Cc1csc(Nc2nc(-c3cccc(Cl)c3)nc(C(Cl)(Cl)Cl)n2)n1`: the growth in assay [1] is 53.9%; in assay [2], 2.7% (active); in [3], 3.48% (active); in assay [4], 39.9%; in [5] it was 19.9%; in assay [6], 39.7%. Also, the growth was 88.8% in assay [7], 74.2% in assay [8], 91.1% in assay [9] and 39.5% in assay [10].
With `O=C1NC(=O)C(=Cc2cc(-c3ccc(Cl)cc3)n(-c3ccccc3)n2)C(=O)N1`, the growth in assay [1] is 89.4%; in [2] it was 112%; in assay [3] it was 92.4%; in assay [4] it was 87.3%; in assay [5], 96.7%; in [6] it was 100%. Further, the growth is 96.6% in [7], 90.5% in [8], 104% in assay [9] and 98.5% in assay [10].
As for `CC/C(=C(/c1ccc(Cl)cc1)c1ccc(OCCN2CCCCCC2)cc1)c1ccccc1`, the growth was 35.3% in assay [1]; 17% in assay [2]; 107% in [3]; 83% in [4]; 62.4% in [5]; 63.3% in assay [6]. Also, the growth is 79.6% in assay [7], 87% in assay [8], 68.5% in assay [9] and 95.7% in assay [10].
On to `COc1cc2cc(Oc3ccc(NC(=O)Nc4ccc(Cl)c(Cl)c4)cc3)c(C)nc2cc1OCCN1CCCCC1`, for which the growth is 71.6% in assay [1]; 19.9% in assay [2]; 96.8% in [3]; 99.3% in [4]; 53.2% in assay [5]; -30.2% (active) in assay [6]. Moreover, the growth is 89% in assay [7], 106% in [8], 99.1% in [9] and 98.2% in assay [10].
As for `O=C1c2c(c3c4cccnc4[nH]c3c3ccc4ccccc4c23)C(=O)N1O`, the growth in [1] was 69%; in assay [2], 27.9%; in assay [3], 101%; in [4] it was 29.7%; in assay [5], 15.2%; in assay [6] it was 43.1%. The growth in [7] is 23.2%; in assay [8], 24.4%; in assay [9] it was -31.5% (active); in [10], 46.1%.
Regarding `COc1ccc(CNc2ccc3nc(CCC4CCCCC4)[nH]c3c2)cc1`, the growth in [1] is 42%; in [2], 18.4%; in assay [3] it was 69.4%; in assay [4], 84%; in [5], 60.9%; in assay [6], 59.1%. Moreover, the growth is 38% in assay [7], 69.9% in assay [8], 81.5% in [9] and 76.4% in assay [10].
`O=C(Nc1ccccc1C(F)(F)F)C1=NCCCCN1`: the growth in assay [1] is 97.8%; in assay [2], 98.7%; in [3], 88%; in assay [4] it was 97.7%; in assay [5] it was 103%; in [6], 96.5%. Besides, the growth in [7] is 100%; in [8] it was 93.3%; in [9], 96.2%; in assay [10], 106%.
Regarding `CC(CN)[C@@H]1CC[C@]2(CO)CC[C@]3(C)[C@H](CC[C@@H]4[C@@]5(C)CCC(NCCO)C(C)(C)[C@@H]5CC[C@]43C)[C@@H]12` (stereo not given in full), the growth is 38.4% in [1]; 1.25% (active) in assay [2]; 59.5% in assay [3]; 78.5% in [4]; 18.4% in assay [5]; 69.4% in [6]. The growth was 32.9% in [7], 91.9% in [8], -64.4% (active) in [9] and -5.2% (active) in assay [10].

The values above are taken from PubChem BioAssay (NCI).
